Among the data in PubChem BioAssay (NCI) are growth values, retold here.

The panel holds about 83,000 compounds, 20% with a hit somewhere; the sample as a whole holds those more often.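 How to read the values: 0–100, growth inhibition (40 = 60% inhibited); 0, no net growth; -100 to 0, cell death (-40 = 40% of starting cells died; -100 = all dead).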 A number with no mark means an inactive call. Activity calls are given as the source filed them. The calls were made as follows: active = growth percent below 10; inactive = the rest.

Among the test systems are HCT-15 colon; HT29 colon; SNB-75 CNS; SNB-19 CNS; U251 CNS; PC-3 prostate; SK-MEL-5 melanoma; UACC-62 melanoma; LOX IMVI melanoma; SK-MEL-28 melanoma.
Assay in all cases: NCI-60 one-dose screen, 48 h (100 = growth as untreated, 0 = no growth, -100 = all killed)
Holding throughout (details): 10 µM

Take `COc1cc2cc(Oc3ccc(NC(=O)Nc4cccc(C(F)(F)F)c4)cc3)c(C)nc2cc1OC`: the growth is 15.2% in the experiment with HCT-15 colon; 6.55% (active) with HT29 colon; 13% with SNB-75 CNS; 31.4% with SNB-19 CNS; -85.7% (active) in the experiment with U251 CNS; 0.0827% (active) with PC-3 prostate. Moreover, the growth in the experiment with SK-MEL-5 melanoma is -86.1% (active); in the experiment with UACC-62 melanoma, 14.5%; in the experiment with LOX IMVI melanoma it was 9.78% (active); in the experiment with SK-MEL-28 melanoma, 26.7%.

With `CCCCN(CCCC)C(=O)[C@H](CC)[C@@H]1CC[C@@H](C)[C@@H]([C@H](C)[C@@H](O)[C@@H](C)C(=O)[C@H](CC)C2O[C@]3(C=CC(=O)[C@]4(CC[C@@](C)([C@H]5CC[C@](O)(CC)[C@H](C)O5)O4)O3)[C@H](C)C[C@@H]2C)O1` (stereo not given in full), the growth in the experiment on HCT-15 colon was 54%; in the experiment with HT29 colon, 20.9%; in the experiment on SNB-75 CNS it was 33.3%; in the experiment with SNB-19 CNS, 27%; in the experiment on U251 CNS it was 32.7%; with PC-3 prostate, 12.5%. Moreover, the growth with SK-MEL-5 melanoma was 18%; in the experiment with UACC-62 melanoma it was 22.5%; with LOX IMVI melanoma, 43.5%; in the experiment on SK-MEL-28 melanoma it was 23.8%.

`C#C[C@]1(O)CCC2C3CCc4cc(OC5CCCC5)ccc4C3CC[C@@]21C` (stereo not given in full): the growth in the experiment with HCT-15 colon is 24%; in the experiment with HT29 colon it was 0.124% (active); with SNB-75 CNS, 96%; in the experiment on SNB-19 CNS, 104%; with U251 CNS it was 69.9%; with PC-3 prostate, 57.9%. Further, the growth with SK-MEL-5 melanoma is 100%; in the experiment with UACC-62 melanoma it was 81.1%; in the experiment with LOX IMVI melanoma, 42%; in the experiment with SK-MEL-28 melanoma it was 103%.

Regarding `Cc1c(O)c(=O)ccn1C1CCC(CC2CCC(n3ccc(=O)c(O)c3C)CC2)CC1` (stereo not given), the growth in the experiment with HCT-15 colon is 18.9%; with HT29 colon it was 33.8%; in the experiment with SNB-75 CNS it was 21.1%; in the experiment on SNB-19 CNS, 30.2%; with U251 CNS it was 30.2%; in the experiment on PC-3 prostate it was 41.7%. The growth is 29.2% in the experiment with SK-MEL-5 melanoma, 14.6% in the experiment with UACC-62 melanoma, 25% in the experiment with LOX IMVI melanoma and 49.4% with SK-MEL-28 melanoma.

For `C[C@H]1[C@H](OC(=O)CCC(=O)O)O[C@@H]2O[C@]3(C)CC[C@H]4[C@H](C)CC[C@@H]1[C@@]24OO3`, the growth was 16.7% with HCT-15 colon; 23.8% in the experiment with HT29 colon; 61.8% in the experiment with SNB-75 CNS; 57.9% with SNB-19 CNS; 36.5% in the experiment with U251 CNS; 25% in the experiment with PC-3 prostate. Besides, the growth is 28% in the experiment on SK-MEL-5 melanoma, 36.4% with UACC-62 melanoma, -49.5% (active) in the experiment on LOX IMVI melanoma and 70.5% in the experiment on SK-MEL-28 melanoma.

As for `COc1ccc2nc3cc(Cl)ccc3c(N)c2c1`, the growth in the experiment with HCT-15 colon was -65% (active); in the experiment with HT29 colon, -67.3% (active); in the experiment with SNB-75 CNS it was -99.3% (active); in the experiment on SNB-19 CNS, 4.71% (active); with U251 CNS, -74.3% (active); in the experiment with PC-3 prostate it was -73% (active). For the same compound, the growth was -95.6% (active) in the experiment on SK-MEL-5 melanoma, -96.4% (active) in the experiment with UACC-62 melanoma, -94.7% (active) with LOX IMVI melanoma and -98.4% (active) with SK-MEL-28 melanoma.

Consider `NS(=O)(=O)Oc1ccc2c(ccn2C(=O)C23CC4CC(CC(C4)C2)C3)c1`, for which the growth in the experiment on HCT-15 colon is 110%; in the experiment on HT29 colon, 102%; with SNB-75 CNS, 117%; with SNB-19 CNS, 98.5%; in the experiment on U251 CNS, 99.2%; in the experiment with PC-3 prostate, 103%. Also, the growth with SK-MEL-5 melanoma is 95%; in the experiment on UACC-62 melanoma it was 98.8%; in the experiment on LOX IMVI melanoma it was 98.8%; in the experiment with SK-MEL-28 melanoma, 101%.

For `COc1ccc(C(c2ccc(OCCN(C)C)cc2)c2cc3ccccc3c3ccccc23)cc1` (stereo not given), the growth with HCT-15 colon was -30.9% (active); in the experiment on HT29 colon, -7.37% (active); in the experiment on SNB-75 CNS, 86.8%; in the experiment with SNB-19 CNS, 65%; in the experiment with U251 CNS, 16.6%; with PC-3 prostate, 60.7%. Besides, the growth is 58.6% with SK-MEL-5 melanoma, -47.8% (active) in the experiment with UACC-62 melanoma, -81% (active) in the experiment with LOX IMVI melanoma and -77.8% (active) in the experiment with SK-MEL-28 melanoma.

For `COc1cc2nc(SCC(=O)Nc3cc(OC)c(OC)c(OC)c3)n(Cc3ccccc3)c(=O)c2cc1OC`, the growth in the experiment on HCT-15 colon is 90.2%; with HT29 colon, 61.9%; in the experiment on SNB-75 CNS, -1.98% (active); with SNB-19 CNS it was 63.7%; with U251 CNS, 6.92% (active); in the experiment with PC-3 prostate, 35.8%. For the same compound, the growth with SK-MEL-5 melanoma was 67.2%; with UACC-62 melanoma, 76.3%; in the experiment with LOX IMVI melanoma, 68.7%; in the experiment on SK-MEL-28 melanoma it was 60.5%.

With `COc1cc2cc(Oc3ccc(NC(=O)c4ccccc4)cc3)c(C)nc2cc1OC`, the growth in the experiment on HCT-15 colon was 94.3%; in the experiment on HT29 colon it was 104%; in the experiment on SNB-75 CNS it was 54.1%; with SNB-19 CNS, 98.6%; in the experiment with U251 CNS it was 59.3%; with PC-3 prostate, 75.4%. In addition, the growth is 80.2% in the experiment with SK-MEL-5 melanoma, 95.9% with UACC-62 melanoma, 86.5% in the experiment with LOX IMVI melanoma and 92.9% in the experiment with SK-MEL-28 melanoma.

Regarding `Nc1cc(Br)c(-c2nn3c(CCC(=O)c4nc5ccccc5[nH]4)nnc3s2)c(Br)c1`, the growth in the experiment with HCT-15 colon is 124%; with HT29 colon it was 78.7%; in the experiment with SNB-75 CNS, 92.6%; in the experiment on SNB-19 CNS, 104%; in the experiment on U251 CNS, 97.5%; in the experiment on PC-3 prostate it was 87.1%. The growth with SK-MEL-5 melanoma was 91.6%; in the experiment on UACC-62 melanoma, 101%; with LOX IMVI melanoma it was 93.4%; with SK-MEL-28 melanoma, 111%.

As for `COc1cc2cc(Oc3ccc(NC(=O)Nc4ccc(Cl)c(Cl)c4)cc3)c(C)nc2cc1OC`, the growth was 18.9% in the experiment with HCT-15 colon; 10.9% with HT29 colon; 22.4% in the experiment with SNB-75 CNS; 28.6% in the experiment with SNB-19 CNS; -32.3% (active) with U251 CNS; 4.12% (active) in the experiment with PC-3 prostate. The growth in the experiment on SK-MEL-5 melanoma was -35% (active); in the experiment on UACC-62 melanoma, 20.4%; with LOX IMVI melanoma, 23.1%; in the experiment on SK-MEL-28 melanoma, 44.6%.

For `Cc1cc(C)nc(NS(=O)(=O)c2ccc(Nc3nc4nc(NCc5ccccc5)nc(-c5ccc(O)cc5)c4c(=O)[nH]3)cc2)n1`, the growth in the experiment on HCT-15 colon is 18.5%; in the experiment with HT29 colon, 32.2%; with SNB-75 CNS, 48.2%; with SNB-19 CNS it was 28.2%; with U251 CNS it was 11.9%; in the experiment on PC-3 prostate it was 1.02% (active). In addition, the growth with SK-MEL-5 melanoma is 4.9% (active); in the experiment on UACC-62 melanoma, 21.8%; in the experiment on LOX IMVI melanoma, 23.4%; in the experiment with SK-MEL-28 melanoma, 32.7%.
